Inconclusive results are not listed. A structure can be active in one record and inactive in another. Calls of active or inactive are those of the source. Calls come from the whole dose curve; as a rule, active = well fitted curve in the direction sought with a large enough effect; inconclusive = small, poorly fitted or top-dose-only effect, or another doubt; inactive = no such curve, though single readings can be large; an effect the other way counts as inactive or inconclusive.

Data on 39 compounds can be found in PubChem BioAssay (NCATS).

Test [1] has as its target Flap endonuclease 1 (Homo sapiens) (UniProt P39748). Put plainly: qHTS Validation Assay for the Inhibitors of Human Flap endonuclease 1 (FEN1) (AID 488816). Note: potency is the fitted concentration of half-maximal effect. The essentials: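 qHTS format: compounds and 10 nM FEN1 incubated 15 min at room temperature before adding 50 nM substrate. Cleavage followed by reads at 0 and 15 min; normalized data fitted to a four-parameter Hill curve.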
For orientation: In qHTS, concentration-response curves come from the screen itself.

Test [2] concerns the target M-phase phosphoprotein 8 (Homo sapiens) (UniProt Q99549). Put plainly: qHTS Validation Assay for Inhibitors for MPP8 Chromodomain Interactions with Methylated Histone Tails (AID 488949). Note: nearly all actives have a fitted effect of over 55% in size. Note: potency is the fitted concentration of half-maximal effect. In short, it runs like this: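 AlphaScreen proximity signal from streptavidin donor and Ni-chelate acceptor beads (10 ug/mL each) reported binding of MPP8 to trimethyl-K9 H3(1-18) peptide, both at 50 nM. The complex formed 30 min before a 30 min compound exposure at room temperature, in PBS pH 7.4.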

The target in test [3] is Chromobox protein homolog 1 (Homo sapiens) (UniProt P83916). Put plainly: qHTS Validation Assay for Inhibitors of HP1-beta Chromodomain Interactions with Methylated Histone Tails (AID 488953). Note: nearly all actives have a fitted effect of over 50% in size. Note: potency is the fitted concentration of half-maximal effect. The essentials:
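AlphaScreen proximity signal from streptavidin donor and nickel chelate acceptor beads (final 10 ug/mL) after 30 min dark incubation. Compounds had 30 min at room temperature with preformed complex of 50 nM HP1-beta and 50 nM b-H3(1-18)K9me3 in PBS pH 7.4 with 0.01% Tween-20.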

Test [4] concerns the target D(1A) dopamine receptor (Homo sapiens) (UniProt P21728). Put plainly: HTS Assay for Allosteric Agonists of the Human D1 Dopamine Receptor: Primary Screen for Agonists (AID 488981). Note: potency is the fitted concentration of half-maximal effect. In short, it runs like this:
(§1)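 Calcium flux in an inducible, force-coupled HEK293 Trex D1 line (overnight at 30 C): agonist mode is the 180 s kinetic read after compound; potentiator mode is the following 180 s read after dopamine at EC20.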

For test [5] the target is unchanged. Put plainly: HTS Assay for Allosteric Agonists of the Human D1 Dopamine Receptor: Primary Screen for Potentiators (AID 488982). Note: potency is the fitted concentration of half-maximal effect. In short, it runs like this:
as §1

For test [6] the target is unchanged. The experiment in a line: HTS Assay for Allosteric Agonists of the Human D1 Dopamine Receptor: Primary Screen for Antagonists (AID 488983).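 Note: calcium flux response to an EC80 dopamine challenge measured with no-wash dye; nearly all actives have a fitted effect of over 65% in size.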 Note: potency is the fitted concentration of half-maximal effect. In short, it runs like this:
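Calcium-flux read-out in inducible HEK293 T-REx cells expressing D1, dye-loaded 30–90 min at room temperature. Kinetic reads: 180 s after compound (agonist phase), then 180 s after an EC80 dopamine challenge.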

Test [7] is described as follows: Validation screen for small molecules that induce genotoxicity in human embryonic kidney (HEK293T) cells expressing luciferase-tagged ELG1 (AID 493106). Note: potency is the fitted concentration of half-maximal effect. The essentials:
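ELG1-luciferase reporter readout (ONE-Glo, 30 min, room temperature) after 16 hr compound treatment at 37 °C of HEK293T cells at 2,000 per well. Rising luminescence flags genotoxic stress.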

For test [8], the target named is ATPase family AAA domain-containing protein 5 (Homo sapiens) (UniProt Q96QE3). The experiment in a line: Validation screen for small molecules that inhibit ELG1-dependent DNA repair in human embryonic kidney (HEK293T) cells expressing luciferase-tagged ELG1 (AID 493107). Note: nearly all actives have a fitted effect of over 70% in size. Note: potency is the fitted concentration of half-maximal effect. The essentials:
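Luciferase read-out, ONE-Glo, 30 min at room temperature, follows 16 h co-exposure at 37 C of compound and the DNA-damaging agent 5-fluorouridine. Cells: HEK293T with ELG1-luciferase fusion, 2,000 per well, DMSO as vehicle.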

Test [9] deals with Thyrotropin receptor (Homo sapiens) (UniProt P16473). Put plainly: qHTS Assay for Antagonists of the Thyroid Stimulating Hormone Receptor (AID 488980). Note: series mostly up to about 58 µM. The essentials:
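Inhibition of cAMP raised by EC80 TSH (4 nM final) was read by HTRF, with lysate cAMP competing against cAMP-d2 for cryptate antibody after 30 min at room temperature. The cells were transfected HEK293 held in phosphodiesterase inhibitor RO 20-1724 at 70 uM.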

Test [10] has as its target ATP-dependent 6-phosphofructokinase (Trypanosoma brucei brucei) (UniProt O15648). Put plainly: qHTS Assay to Find Inhibitors of T. brucei phosphofructokinase: hit validation (AID 492961).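 Note: luminescence reports ADP formed as PFK phosphorylates fructose-6-phosphate with ATP; series mostly up to about 51 µM.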 The essentials: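 ADP-Glo luminescence read-out of ADP formed by 1.25 nM PFK from 0.1 mM ATP and 0.5 mM F6P (TEA pH 8.0, 45 min, RT). Compounds titrated; activity normalized to no-enzyme and full-enzyme controls.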

Sequence of D(1A) dopamine receptor (Homo sapiens) (P21728 whole entry, looked up): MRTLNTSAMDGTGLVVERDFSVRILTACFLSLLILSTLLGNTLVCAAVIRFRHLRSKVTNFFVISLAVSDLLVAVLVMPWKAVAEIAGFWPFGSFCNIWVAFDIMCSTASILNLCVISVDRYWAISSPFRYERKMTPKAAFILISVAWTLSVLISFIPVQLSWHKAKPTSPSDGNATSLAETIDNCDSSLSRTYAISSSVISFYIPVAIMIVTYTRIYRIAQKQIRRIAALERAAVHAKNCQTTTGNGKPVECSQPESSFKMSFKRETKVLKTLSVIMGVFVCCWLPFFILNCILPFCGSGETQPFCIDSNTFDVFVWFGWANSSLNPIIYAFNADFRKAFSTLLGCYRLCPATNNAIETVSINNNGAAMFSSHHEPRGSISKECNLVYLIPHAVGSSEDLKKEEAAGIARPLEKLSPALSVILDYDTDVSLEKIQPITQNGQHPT
Sequence of Flap endonuclease 1 (Homo sapiens) (P39748 whole entry, looked up): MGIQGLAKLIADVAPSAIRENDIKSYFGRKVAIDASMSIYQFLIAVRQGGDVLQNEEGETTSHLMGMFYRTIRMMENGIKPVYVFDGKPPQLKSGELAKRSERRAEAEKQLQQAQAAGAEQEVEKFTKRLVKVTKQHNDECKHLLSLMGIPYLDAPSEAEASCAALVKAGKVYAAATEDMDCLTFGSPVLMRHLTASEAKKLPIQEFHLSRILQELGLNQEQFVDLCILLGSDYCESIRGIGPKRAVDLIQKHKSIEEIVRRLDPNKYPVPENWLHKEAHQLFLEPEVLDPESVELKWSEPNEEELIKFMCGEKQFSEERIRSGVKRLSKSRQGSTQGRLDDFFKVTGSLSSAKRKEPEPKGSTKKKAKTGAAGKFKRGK
Sequence of M-phase phosphoprotein 8 (Homo sapiens) (Q99549 whole entry, looked up): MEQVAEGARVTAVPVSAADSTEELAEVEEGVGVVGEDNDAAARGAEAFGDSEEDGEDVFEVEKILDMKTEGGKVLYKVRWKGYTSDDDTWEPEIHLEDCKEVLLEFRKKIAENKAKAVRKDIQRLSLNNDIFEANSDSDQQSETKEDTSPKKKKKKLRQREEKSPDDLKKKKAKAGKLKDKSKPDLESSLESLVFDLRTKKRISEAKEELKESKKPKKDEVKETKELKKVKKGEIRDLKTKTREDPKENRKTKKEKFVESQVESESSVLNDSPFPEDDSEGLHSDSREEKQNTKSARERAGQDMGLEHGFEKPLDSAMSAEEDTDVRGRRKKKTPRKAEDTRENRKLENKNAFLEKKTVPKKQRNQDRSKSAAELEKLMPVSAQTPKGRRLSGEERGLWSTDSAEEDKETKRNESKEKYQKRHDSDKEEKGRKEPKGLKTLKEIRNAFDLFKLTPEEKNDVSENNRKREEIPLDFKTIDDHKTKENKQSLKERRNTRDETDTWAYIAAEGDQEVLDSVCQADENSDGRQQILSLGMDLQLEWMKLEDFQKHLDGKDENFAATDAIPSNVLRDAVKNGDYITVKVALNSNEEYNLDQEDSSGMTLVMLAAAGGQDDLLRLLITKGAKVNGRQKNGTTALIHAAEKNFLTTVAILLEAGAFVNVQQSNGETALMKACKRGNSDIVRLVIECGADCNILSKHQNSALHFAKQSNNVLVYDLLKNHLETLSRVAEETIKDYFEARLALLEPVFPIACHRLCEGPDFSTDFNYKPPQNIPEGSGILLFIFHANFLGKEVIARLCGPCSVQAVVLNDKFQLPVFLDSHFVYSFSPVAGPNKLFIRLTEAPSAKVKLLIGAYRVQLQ
Sequence of Thyrotropin receptor (Homo sapiens) (P16473 whole entry, looked up): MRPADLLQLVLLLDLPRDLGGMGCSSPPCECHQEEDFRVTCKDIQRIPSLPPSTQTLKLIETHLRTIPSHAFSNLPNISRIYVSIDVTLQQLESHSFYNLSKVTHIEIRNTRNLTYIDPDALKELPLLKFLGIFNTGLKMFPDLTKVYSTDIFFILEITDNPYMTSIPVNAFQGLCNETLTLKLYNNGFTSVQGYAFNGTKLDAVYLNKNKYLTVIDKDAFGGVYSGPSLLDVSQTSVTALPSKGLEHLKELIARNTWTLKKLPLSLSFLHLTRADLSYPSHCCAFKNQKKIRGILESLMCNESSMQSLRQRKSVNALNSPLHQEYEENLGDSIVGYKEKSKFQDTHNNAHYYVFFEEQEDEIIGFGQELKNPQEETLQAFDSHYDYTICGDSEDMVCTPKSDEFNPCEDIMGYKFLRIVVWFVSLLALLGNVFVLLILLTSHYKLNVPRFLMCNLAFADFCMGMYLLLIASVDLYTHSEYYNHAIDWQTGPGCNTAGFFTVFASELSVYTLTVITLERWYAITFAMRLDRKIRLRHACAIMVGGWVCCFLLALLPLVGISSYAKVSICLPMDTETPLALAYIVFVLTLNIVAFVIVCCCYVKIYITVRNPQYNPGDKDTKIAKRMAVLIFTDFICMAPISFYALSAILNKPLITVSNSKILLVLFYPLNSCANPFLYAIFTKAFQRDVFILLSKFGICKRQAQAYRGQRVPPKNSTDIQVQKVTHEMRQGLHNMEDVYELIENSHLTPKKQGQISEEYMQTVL
Sequence of ATP-dependent 6-phosphofructokinase (Trypanosoma brucei brucei) (O15648 whole entry, looked up): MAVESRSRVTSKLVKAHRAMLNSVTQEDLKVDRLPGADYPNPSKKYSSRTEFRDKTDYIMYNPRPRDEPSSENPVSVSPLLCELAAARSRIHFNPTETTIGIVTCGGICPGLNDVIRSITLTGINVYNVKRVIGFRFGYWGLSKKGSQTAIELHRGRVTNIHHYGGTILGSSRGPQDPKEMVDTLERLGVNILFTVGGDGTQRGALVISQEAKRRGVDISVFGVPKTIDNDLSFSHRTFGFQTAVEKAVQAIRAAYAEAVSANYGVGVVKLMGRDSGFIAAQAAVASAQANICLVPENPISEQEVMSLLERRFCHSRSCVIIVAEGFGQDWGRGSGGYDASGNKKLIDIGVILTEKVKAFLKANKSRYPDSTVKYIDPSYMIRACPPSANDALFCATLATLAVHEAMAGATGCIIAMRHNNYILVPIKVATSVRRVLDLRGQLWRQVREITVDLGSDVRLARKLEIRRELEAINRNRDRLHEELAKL
Sequence of Chromobox protein homolog 1 (Homo sapiens) (P83916 whole entry, looked up): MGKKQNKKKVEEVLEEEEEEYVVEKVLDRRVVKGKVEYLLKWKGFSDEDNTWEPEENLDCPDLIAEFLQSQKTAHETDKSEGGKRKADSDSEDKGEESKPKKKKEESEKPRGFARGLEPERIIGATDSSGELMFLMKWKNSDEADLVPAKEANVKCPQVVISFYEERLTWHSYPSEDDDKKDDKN
Sequence of ATPase family AAA domain-containing protein 5 (Homo sapiens) (Q96QE3 whole entry, looked up, the tested form may be a part): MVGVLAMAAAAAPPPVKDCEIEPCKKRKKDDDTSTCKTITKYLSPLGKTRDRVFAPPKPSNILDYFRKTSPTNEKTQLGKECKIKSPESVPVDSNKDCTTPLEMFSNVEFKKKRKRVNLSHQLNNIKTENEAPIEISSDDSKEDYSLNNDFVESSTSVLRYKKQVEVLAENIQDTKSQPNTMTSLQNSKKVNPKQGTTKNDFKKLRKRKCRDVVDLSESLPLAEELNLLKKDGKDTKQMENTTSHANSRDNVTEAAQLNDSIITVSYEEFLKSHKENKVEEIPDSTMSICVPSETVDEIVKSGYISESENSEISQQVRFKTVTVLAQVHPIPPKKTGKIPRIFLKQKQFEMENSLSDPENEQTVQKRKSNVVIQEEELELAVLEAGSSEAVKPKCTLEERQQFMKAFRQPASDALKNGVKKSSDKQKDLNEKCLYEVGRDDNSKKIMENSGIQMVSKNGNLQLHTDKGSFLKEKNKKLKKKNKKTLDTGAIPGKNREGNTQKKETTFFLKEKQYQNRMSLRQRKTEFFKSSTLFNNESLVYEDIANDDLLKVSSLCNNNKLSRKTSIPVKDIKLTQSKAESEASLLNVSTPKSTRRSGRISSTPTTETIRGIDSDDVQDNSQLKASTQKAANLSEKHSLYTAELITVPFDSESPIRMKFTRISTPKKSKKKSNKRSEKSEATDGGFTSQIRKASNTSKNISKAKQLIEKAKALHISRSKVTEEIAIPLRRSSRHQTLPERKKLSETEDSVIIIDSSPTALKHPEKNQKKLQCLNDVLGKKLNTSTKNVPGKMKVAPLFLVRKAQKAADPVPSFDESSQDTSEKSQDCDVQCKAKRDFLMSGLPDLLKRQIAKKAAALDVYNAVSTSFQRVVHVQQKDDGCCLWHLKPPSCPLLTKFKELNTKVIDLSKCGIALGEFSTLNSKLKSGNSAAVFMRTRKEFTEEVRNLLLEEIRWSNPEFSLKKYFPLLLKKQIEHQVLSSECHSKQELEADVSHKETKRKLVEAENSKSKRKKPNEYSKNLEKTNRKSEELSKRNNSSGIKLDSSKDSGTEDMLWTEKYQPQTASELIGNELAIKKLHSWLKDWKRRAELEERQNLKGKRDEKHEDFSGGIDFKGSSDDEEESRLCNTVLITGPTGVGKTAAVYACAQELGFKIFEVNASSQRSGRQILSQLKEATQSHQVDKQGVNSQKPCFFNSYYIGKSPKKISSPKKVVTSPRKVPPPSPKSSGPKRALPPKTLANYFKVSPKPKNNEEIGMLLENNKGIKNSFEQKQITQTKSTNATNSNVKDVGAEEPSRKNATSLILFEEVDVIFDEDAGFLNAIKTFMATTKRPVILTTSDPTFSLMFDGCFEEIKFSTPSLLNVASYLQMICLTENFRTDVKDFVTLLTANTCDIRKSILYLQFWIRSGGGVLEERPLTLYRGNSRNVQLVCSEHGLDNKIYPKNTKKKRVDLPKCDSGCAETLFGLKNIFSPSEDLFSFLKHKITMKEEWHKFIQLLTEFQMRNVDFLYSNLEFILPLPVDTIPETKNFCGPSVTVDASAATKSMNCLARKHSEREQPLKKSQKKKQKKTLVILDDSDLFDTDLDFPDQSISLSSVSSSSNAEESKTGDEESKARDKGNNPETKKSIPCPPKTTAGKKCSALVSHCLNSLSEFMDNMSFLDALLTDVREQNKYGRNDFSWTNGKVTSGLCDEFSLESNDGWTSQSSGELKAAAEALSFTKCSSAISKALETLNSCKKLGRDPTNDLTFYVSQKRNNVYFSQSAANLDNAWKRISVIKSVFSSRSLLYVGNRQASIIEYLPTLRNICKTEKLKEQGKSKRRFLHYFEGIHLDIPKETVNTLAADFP

Regarding `CC(O)(CS(=O)(=O)c1ccc(F)cc1)C(=O)Nc1ccc(C#N)c(C(F)(F)F)c1` (stereo not drawn), the Potency entry in [1], in test [2], in test [3], in test [4], in test [5] and in test [6] was “inactive” each time. The Potency result in test [7] and in test [8] was “inactive” throughout.
As to `CCOC(=O)c1ncn2c1CN(C)C(=O)c1cc(F)ccc1-2`, the Potency result in test [1] is “inactive”.
For `CNCC(O)c1ccc(O)cc1` (stereo not drawn), the Potency result in test [1], in test [2], in test [3], in [4], in test [5] and in test [6] was “inactive” each time. The Potency entry in test [7] and in test [8] was “inactive” in each case. Moreover, the compound was called inactive in test [9].
Consider `CCCC(C)(COC(N)=O)COC(=O)NC(C)C` (stereo not drawn), for which the Potency result in test [1], in [2], in test [4], in [5], in [6] and in test [7] was “inactive” each time. For the same compound, the Potency result in [8] is “inactive”. Also, the Potency in test [3] was 0.006 µM (active). The compound was classed as inactive in test [9].
Turning to `CC(COc1ccccc1)N(CCCl)Cc1ccccc1` (stereo not drawn), the Potency result in test [1] and in test [2] was “inactive” each time. The Potency in [3] was 0.0095 µM (active).
For `CN1C[C@H](CNC(=O)OCc2ccccc2)C[C@@H]2c3cccc4c3c(cn4C)C[C@H]21`, the Potency entry in test [1], in [2], in test [4], in [5] and in [7] was “inactive” throughout. The Potency in test [3] was 44.7 µM (active); in test [6] it was 0.447 µM (active). In test [9], the compound was classed as inactive.
Turning to `CCCN1CCC[C@@H]2Cc3[nH]ncc3C[C@H]21`, the Potency result in [1], in [2], in [3], in [4], in test [5] and in [6] was “inactive” each time. Besides, the Potency entry in test [7] and in [8] was “inactive” throughout.
Take `NCC(CC(=O)O)c1ccc(Cl)cc1` (stereo not drawn): the Potency entry in test [1], in test [2], in [3], in test [4], in [6] and in [7] was “inactive” in each case. Further, the call in test [9] was inactive.
In the case of `CC[N+](CC)(CC)CC`, the Potency entry in [1] and in [2] was “inactive” in each case. The outcome in test [9] and in [10] was inactive.
For `CCN(CC)CCOC(=O)C(O)(c1ccccc1)c1ccccc1`, the outcome in test [10] was inactive.
In the case of `CCC(COC(=O)c1cc(OC)c(OC)c(OC)c1)(c1ccccc1)N(C)C` (stereo not drawn), in [10], the compound was called inactive.
With `CCn1cc(C(=O)O)c(=O)c2ccc(C)nc21`, the Potency entry in test [2] was “inactive”. For the same compound, the outcome in [9] was inactive.
In the case of `N#CC(C#N)=Cc1ccc(O)c(O)c1`, the Potency in test [1] is 18.9 µM (active). Further, the call in [9] was inactive. For the same compound, the Potency entry in [4], in test [6], in [7] and in test [8] was “inactive” throughout.
On to `CNCCC(Oc1ccc(C(F)(F)F)cc1)c1ccccc1` (stereo not drawn), for which the Potency result in test [3] was “inactive”.
For the compound `Clc1cccc(N2CCNCC2)c1`, the Potency result in [2] is “inactive”. The result in [9] was inactive.
For the compound `O=C1NCN(c2ccccc2)C12CCN(CC1COc3ccccc3O1)CC2` (stereo not drawn), the Potency entry in test [1], in [2], in test [4], in [5], in [6] and in test [7] was “inactive” each time. The call in test [9] was inactive.
As for `Cc1cccc(C)c1NC1=NCCCS1`, the Potency entry in [2], in test [3], in [4], in [5], in test [6] and in test [7] was “inactive” in each case. For the same compound, the Potency result in [8] is “inactive”. Moreover, the compound was called inactive in test [9].
With `CC(C)=CCOc1c2occc2cc2ccc(=O)oc12`, the Potency result in test [1], in test [2], in test [4], in test [5], in test [6] and in test [7] was “inactive” in each case. Also, the Potency result in test [8] is “inactive”.
`O=c1c(O)c(-c2ccc(O)c(O)c2)oc2cc(O)cc(O)c12`: the Potency is 2.38 µM (active) in [1]; 39.8 µM (active) and inactive in test [2]; 4.11 µM (active) in test [5]; 20.6 µM (active) in test [8].
As for `OCCN1CCN(CCCN2c3ccccc3Sc3ccc(C(F)(F)F)cc32)CC1`, the Potency in [3] is 0.006 µM (active). Further, the Potency result in test [5] was “inactive”.
On to `Cc1cc2c(C(C)C)c(O)c(O)c(C=O)c2c(O)c1-c1c(C)cc2c(C(C)C)c(O)c(O)c(C=O)c2c1O`, for which the Potency was 11.9 µM (active) in test [1]; 15 µM (active) in test [2]; 10 µM (active) in test [3]; 22.4 µM (active) in test [4]; 8.2 µM (active) in [8].
In the case of `Cc1ccc(S(=O)(=O)N[C@@H](CCCCN)C(=O)CCl)cc1`, the Potency entry in test [2], in test [3], in [4], in [5], in test [6] and in test [7] was “inactive” each time. Also, the compound was called inactive in test [9].
As to `CN(C)CCC=C1c2ccccc2CCc2ccccc21`, the Potency entry in [2] and in test [5] was “inactive” throughout. In addition, in test [6], the Potency is 1.12 µM (active).
In the case of `CN1CCN(C(=O)O[C@H]2c3nccnc3C(=O)N2c2ccc(Cl)cn2)CC1`, in test [10], the result was inactive.
`O=c1[nH]c2ccccc2n1CCCN1CCC(n2c(=O)[nH]c3cc(Cl)ccc32)CC1`: the Potency result in [2], in test [4], in [5] and in test [7] was “inactive” in each case. Further, the compound was called inactive in test [9] and in test [10]. Also, the Potency in [8] was 16.4 µM (active).
As to `CC[C@@H](CO)NC(=O)[C@@H]1C=C2c3cccc4c3c(cn4C)C[C@H]2N(C)C1`, the Potency result in test [2], in [4], in test [5], in test [7] and in test [8] was “inactive” throughout. Besides, in test [10], the call was inactive.
Regarding `CCN(C(C)=O)c1cccc(-c2ccnc3c(C#N)cnn23)c1`, the compound was classed as inactive in test [10].
In the case of `OCCOc1ccccc1`, in [10], the outcome was inactive.
Same read-out and setting: next, `CCC(C(N)=O)N1CCCC1=O` (stereo not drawn): “inactive”.
Take `CC(C)C(=O)Nc1ccc([N+](=O)[O-])c(C(F)(F)F)c1`: the Potency result in test [2], in test [3], in test [5] and in [7] was “inactive” in each case.
For the compound `CC1NCCOC1c1ccccc1` (stereo not drawn), in [10], the compound was classed as inactive.
Consider `CC[C@@H](CO)NC(=O)[C@@H]1C=C2c3cccc4[nH]cc(c34)C[C@H]2N(C)C1`, for which the Potency entry in [4], in [5], in test [7] and in test [8] was “inactive” throughout. In addition, in test [6], the Potency was 0.447 µM (active).
On to `Cn1c(CCCC(=O)O)nc2cc(N(CCCl)CCCl)ccc21`, for which the result in test [10] was inactive.
`Nc1ccncc1`: the Potency entry in test [1], in test [2], in test [4], in test [5], in test [6] and in test [7] was “inactive” throughout. Further, the Potency entry in [8] is “inactive”. In test [9], the call was inactive.
`c1ccc(C2CC2)c(OCC2=NCCN2)c1`: the Potency result in test [1], in test [2], in test [4], in test [5], in test [6] and in test [7] was “inactive” in each case. In test [8], the Potency entry was “inactive”. In addition, the call in test [9] was inactive.
`CC[N+]1(C)CCCC(OC(=O)C(O)(c2ccccc2)c2ccccc2)C1` (stereo not drawn): in [10], the outcome was inactive.
Turning to `COc1cc2c(c(OC)c1OC)-c1ccc(OC)c(=O)cc1[C@@H](NC(C)=O)CC2`, the Potency entry in test [1] and in [3] was “inactive” each time. Moreover, in [7], the Potency is 0.461 µM (active).
Consider `CN(C)CCc1ccc(O)cc1`, for which the outcome in [10] was inactive.
`CN(C)C(=O)C(CCN1CCC(O)(c2ccc(Cl)cc2)CC1)(c1ccccc1)c1ccccc1`: the Potency entry in [7] is “inactive”.
